Molecules are shown by their SMILES.

The target in assay [1] is Tyrosine-protein kinase CSK (Homo sapiens) (UniProt P41240). Particulars: at 1 µM.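 Also: each value is an averaged inhibition reading.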
Assay [2] concerns the target T1, Discoidin domain-containing receptor 2 (Homo sapiens) (UniProt Q16832).
T1 sequence (whole entry): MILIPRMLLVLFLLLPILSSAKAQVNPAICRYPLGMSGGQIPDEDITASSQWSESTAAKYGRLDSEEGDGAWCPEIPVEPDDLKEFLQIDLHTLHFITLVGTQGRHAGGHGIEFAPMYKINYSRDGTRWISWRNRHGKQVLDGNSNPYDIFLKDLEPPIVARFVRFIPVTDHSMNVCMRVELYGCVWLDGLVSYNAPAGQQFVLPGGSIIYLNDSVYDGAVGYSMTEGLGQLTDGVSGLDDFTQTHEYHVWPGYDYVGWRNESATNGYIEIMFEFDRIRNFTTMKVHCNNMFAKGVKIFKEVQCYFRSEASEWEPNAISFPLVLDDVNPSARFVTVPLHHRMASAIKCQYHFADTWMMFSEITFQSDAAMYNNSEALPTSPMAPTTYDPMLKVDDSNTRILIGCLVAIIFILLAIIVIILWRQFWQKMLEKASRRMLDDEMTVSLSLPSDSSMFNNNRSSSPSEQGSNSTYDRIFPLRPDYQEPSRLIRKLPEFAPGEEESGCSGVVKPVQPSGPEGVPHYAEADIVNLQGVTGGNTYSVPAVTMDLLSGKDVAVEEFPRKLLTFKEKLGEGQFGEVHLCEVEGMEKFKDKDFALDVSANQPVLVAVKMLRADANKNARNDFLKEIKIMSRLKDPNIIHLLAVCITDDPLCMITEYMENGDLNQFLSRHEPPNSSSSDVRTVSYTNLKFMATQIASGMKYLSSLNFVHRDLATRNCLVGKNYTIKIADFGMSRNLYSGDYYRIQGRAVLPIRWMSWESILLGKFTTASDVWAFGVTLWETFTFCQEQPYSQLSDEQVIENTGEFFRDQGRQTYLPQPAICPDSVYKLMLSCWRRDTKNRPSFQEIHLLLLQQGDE
The note with it: at 0.1 µM.

Assay [3] has as its target T1, Discoidin domain-containing receptor 2 (Homo sapiens). Particulars: at 1 µM.
Assay [4] addresses Epidermal growth factor receptor (Homo sapiens) (UniProt P00533). Particulars: at 0.1 µM.
For assay [5] the target is unchanged. Particulars: at 1 µM.
Assay [6] has as its system Epidermal growth factor receptor (Homo sapiens), P00533 [L858R]. The note with it: at 0.1 µM.
Assay [7] shares this test system. The note with it: at 1 µM.
Assay [8] concerns Epidermal growth factor receptor (Homo sapiens), P00533 [L861Q]. The note with it: at 0.1 µM.
Assay [9] shares this test system. Particulars: at 1 µM.
The test system of assay [10] is Epidermal growth factor receptor (Homo sapiens), P00533 [T790M]. The note with it: at 0.1 µM.
Sequence of Epidermal growth factor receptor (Homo sapiens), P00533 [T790M] (P00533 whole entry T790M): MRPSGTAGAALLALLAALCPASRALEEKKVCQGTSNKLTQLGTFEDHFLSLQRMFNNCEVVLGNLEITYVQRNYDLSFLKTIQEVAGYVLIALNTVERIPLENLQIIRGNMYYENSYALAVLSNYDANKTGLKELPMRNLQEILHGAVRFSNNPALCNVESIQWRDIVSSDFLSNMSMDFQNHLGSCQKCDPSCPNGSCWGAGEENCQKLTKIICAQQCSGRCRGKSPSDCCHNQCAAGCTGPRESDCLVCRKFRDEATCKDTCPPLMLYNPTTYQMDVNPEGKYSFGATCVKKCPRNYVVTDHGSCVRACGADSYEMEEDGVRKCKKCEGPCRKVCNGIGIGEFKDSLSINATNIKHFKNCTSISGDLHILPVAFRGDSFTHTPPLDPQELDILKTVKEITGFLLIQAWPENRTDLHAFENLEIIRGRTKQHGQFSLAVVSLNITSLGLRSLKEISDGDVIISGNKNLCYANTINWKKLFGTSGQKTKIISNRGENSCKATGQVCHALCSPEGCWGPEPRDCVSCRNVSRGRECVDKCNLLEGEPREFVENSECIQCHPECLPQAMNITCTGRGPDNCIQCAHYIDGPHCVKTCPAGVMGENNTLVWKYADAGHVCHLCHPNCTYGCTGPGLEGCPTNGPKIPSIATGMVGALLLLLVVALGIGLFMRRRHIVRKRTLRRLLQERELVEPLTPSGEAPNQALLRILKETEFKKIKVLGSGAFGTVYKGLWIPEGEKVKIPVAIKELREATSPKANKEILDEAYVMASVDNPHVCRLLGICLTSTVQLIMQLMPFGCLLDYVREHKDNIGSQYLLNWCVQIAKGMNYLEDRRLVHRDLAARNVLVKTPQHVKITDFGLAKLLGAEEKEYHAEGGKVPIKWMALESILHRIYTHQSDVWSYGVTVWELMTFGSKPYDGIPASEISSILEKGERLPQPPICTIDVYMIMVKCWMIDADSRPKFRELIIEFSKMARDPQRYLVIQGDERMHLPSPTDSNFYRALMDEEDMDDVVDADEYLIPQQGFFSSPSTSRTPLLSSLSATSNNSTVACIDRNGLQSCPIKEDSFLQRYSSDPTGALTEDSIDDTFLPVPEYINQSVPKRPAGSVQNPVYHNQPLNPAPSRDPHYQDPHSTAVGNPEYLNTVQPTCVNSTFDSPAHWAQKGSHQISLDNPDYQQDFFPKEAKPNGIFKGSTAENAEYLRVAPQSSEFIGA
The test system is the same in assay [11]. Particulars: at 1 µM.
Assay [12] relates to Epidermal growth factor receptor (Homo sapiens), P00533 [L858R,T790M]. The note with it: at 0.1 µM.
The test system is the same in assay [13]. The note with it: at 1 µM.
In assay [14] the target is Ephrin type-A receptor 2 (Homo sapiens) (UniProt P29317). The note with it: at 0.1 µM.
Sequence of Ephrin type-A receptor 2 (Homo sapiens) (P29317 whole entry): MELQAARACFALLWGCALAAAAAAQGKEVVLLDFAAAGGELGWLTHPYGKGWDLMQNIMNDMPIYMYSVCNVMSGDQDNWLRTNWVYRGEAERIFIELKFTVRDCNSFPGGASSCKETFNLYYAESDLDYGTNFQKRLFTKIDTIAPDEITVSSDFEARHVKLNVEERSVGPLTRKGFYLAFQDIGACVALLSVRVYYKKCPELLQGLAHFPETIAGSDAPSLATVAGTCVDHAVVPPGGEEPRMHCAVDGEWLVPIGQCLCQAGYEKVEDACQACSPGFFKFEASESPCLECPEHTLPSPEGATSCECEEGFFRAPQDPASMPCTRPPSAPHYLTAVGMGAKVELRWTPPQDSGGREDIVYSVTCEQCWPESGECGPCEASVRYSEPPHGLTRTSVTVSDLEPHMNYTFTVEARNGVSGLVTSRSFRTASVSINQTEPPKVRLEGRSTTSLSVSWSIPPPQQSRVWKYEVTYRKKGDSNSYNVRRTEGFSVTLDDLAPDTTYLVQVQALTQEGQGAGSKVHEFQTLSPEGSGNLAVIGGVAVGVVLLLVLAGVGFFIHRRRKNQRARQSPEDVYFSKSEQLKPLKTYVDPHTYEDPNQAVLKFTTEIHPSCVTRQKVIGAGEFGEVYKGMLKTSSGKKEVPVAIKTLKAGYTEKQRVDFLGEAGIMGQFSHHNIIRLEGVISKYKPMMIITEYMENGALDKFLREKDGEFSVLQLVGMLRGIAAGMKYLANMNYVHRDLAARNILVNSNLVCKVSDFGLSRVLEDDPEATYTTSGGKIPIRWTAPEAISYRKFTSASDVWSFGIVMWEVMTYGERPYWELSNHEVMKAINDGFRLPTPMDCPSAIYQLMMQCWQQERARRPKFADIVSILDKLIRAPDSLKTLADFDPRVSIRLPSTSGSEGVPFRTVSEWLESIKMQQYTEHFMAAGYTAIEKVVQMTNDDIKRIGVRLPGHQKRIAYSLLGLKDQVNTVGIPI
The target is the same in assay [15]. Particulars: at 1 µM.
For assay [16], the target named is T2, Ephrin type-A receptor 3 (Homo sapiens) (UniProt P29320).
T2 sequence (whole entry): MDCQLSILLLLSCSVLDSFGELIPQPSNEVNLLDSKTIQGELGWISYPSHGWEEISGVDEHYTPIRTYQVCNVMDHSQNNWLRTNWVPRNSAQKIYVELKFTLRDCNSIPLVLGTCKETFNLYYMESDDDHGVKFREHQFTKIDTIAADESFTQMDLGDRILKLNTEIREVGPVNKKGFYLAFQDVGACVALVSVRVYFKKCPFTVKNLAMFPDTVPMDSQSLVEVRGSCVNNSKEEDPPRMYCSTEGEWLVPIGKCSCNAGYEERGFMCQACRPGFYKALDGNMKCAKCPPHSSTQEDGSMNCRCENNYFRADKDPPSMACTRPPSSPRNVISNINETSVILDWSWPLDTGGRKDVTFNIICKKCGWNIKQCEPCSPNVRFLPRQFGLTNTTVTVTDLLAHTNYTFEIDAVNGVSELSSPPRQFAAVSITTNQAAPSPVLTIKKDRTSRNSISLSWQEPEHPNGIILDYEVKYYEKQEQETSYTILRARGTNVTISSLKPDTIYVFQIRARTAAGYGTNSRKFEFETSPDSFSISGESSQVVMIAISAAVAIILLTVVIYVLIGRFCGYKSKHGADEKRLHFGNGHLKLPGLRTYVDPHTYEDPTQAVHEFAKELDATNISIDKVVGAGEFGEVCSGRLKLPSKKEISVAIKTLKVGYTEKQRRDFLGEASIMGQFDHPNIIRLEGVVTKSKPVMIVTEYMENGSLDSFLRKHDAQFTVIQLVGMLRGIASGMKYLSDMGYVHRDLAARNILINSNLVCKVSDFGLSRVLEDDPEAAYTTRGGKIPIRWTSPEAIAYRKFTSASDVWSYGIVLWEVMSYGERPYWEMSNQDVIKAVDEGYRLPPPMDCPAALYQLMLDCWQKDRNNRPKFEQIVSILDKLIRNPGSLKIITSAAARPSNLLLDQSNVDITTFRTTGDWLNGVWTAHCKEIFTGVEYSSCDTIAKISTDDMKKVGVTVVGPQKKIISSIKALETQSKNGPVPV
Particulars: at 0.1 µM.

Assay [17] has as its target T2, Ephrin type-A receptor 3 (Homo sapiens). Particulars: at 1 µM.
The target in assay [18] is Ephrin type-A receptor 4 (Homo sapiens) (UniProt P54764). Particulars: at 0.1 µM.
Sequence of Ephrin type-A receptor 4 (Homo sapiens) (P54764 whole entry): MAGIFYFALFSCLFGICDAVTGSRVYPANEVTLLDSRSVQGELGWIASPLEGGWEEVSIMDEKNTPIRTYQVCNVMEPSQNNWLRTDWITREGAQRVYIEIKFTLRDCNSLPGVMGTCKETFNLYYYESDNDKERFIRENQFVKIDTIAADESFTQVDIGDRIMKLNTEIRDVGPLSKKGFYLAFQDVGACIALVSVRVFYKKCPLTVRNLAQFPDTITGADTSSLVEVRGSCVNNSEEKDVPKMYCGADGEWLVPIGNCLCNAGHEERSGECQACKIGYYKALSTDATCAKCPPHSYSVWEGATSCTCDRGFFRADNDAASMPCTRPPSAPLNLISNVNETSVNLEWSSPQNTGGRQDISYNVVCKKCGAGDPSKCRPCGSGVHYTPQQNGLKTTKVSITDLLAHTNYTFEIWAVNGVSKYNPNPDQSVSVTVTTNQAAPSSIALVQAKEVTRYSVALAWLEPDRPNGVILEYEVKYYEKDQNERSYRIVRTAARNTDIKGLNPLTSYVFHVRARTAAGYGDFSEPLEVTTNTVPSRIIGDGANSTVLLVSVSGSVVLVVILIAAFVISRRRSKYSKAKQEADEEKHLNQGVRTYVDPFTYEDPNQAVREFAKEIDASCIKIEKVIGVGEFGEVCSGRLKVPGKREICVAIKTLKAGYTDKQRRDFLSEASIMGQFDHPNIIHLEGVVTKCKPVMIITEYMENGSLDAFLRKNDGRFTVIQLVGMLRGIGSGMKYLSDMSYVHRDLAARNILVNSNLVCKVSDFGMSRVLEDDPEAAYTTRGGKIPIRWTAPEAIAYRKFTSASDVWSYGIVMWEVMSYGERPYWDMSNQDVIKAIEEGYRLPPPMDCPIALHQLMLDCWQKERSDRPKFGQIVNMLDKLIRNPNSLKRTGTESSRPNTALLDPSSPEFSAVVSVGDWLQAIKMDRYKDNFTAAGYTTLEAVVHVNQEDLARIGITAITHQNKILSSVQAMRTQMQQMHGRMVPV
Assay [19] shares this target. Particulars: at 1 µM.
The target of assay [20] is T3, Ephrin type-B receptor 2 (Homo sapiens) (UniProt P29323).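 Also: reported as mean inhibition of EPHB2, from the GSK PKIS dataset.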
T3 sequence (whole entry): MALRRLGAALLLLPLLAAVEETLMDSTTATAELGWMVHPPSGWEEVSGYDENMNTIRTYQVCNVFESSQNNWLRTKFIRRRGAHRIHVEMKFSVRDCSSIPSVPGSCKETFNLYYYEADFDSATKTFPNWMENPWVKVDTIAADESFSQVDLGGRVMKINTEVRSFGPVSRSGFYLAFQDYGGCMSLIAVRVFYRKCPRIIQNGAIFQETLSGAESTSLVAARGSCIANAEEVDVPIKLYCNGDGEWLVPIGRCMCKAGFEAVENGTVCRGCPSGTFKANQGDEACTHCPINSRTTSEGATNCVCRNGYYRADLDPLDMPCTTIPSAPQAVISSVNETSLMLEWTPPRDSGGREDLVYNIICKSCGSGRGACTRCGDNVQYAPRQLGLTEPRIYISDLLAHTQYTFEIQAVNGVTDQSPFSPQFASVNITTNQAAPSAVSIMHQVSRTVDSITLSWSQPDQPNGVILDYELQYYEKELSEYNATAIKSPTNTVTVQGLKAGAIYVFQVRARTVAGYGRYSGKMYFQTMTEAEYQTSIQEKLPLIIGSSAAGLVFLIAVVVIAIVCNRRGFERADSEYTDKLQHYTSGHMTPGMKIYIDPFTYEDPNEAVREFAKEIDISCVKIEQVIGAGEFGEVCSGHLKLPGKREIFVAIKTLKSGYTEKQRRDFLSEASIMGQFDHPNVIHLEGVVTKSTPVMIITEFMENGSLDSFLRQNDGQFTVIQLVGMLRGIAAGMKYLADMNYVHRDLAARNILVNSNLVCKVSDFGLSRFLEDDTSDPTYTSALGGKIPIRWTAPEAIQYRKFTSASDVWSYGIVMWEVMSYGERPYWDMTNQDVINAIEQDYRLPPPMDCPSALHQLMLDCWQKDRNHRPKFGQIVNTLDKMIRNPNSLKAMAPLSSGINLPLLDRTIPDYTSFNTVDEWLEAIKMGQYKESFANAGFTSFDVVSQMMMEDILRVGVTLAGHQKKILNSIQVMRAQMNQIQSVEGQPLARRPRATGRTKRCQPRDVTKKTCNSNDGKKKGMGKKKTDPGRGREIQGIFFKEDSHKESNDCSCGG
Particulars: at 0.1 µM.

Sequence of Epidermal growth factor receptor (Homo sapiens), P00533 [L858R] (P00533 whole entry L858R): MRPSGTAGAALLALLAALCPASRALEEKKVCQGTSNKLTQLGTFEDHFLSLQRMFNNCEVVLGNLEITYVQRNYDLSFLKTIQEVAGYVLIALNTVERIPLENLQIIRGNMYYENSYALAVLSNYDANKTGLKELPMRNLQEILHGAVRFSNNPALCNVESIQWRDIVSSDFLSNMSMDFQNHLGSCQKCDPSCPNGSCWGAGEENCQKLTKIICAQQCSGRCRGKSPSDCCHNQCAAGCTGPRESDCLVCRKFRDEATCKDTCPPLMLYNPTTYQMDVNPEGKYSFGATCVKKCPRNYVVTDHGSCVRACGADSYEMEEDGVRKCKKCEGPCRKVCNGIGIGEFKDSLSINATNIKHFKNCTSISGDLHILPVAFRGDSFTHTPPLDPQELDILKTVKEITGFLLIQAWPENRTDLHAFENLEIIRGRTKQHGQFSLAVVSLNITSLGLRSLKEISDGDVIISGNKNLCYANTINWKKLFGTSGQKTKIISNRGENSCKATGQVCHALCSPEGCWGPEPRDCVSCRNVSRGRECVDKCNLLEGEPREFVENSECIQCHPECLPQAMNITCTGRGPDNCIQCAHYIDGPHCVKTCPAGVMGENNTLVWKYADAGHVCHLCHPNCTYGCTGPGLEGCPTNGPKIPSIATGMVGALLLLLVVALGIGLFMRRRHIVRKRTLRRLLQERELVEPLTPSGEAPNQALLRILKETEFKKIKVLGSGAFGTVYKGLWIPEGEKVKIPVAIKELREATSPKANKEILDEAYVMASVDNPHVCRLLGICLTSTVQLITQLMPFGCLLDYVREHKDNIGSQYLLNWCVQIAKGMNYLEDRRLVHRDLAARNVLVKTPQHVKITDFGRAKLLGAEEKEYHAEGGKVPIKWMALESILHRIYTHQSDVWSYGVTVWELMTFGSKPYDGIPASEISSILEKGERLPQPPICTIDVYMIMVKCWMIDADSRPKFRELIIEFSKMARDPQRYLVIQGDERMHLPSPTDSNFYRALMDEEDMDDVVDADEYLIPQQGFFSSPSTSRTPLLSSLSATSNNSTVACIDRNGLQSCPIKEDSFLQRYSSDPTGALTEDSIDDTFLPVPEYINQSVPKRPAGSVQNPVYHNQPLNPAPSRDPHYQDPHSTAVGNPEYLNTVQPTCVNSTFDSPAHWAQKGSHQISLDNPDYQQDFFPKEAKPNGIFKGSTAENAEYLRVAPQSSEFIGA
Sequence of Tyrosine-protein kinase CSK (Homo sapiens) (P41240 2-450 limits assumed): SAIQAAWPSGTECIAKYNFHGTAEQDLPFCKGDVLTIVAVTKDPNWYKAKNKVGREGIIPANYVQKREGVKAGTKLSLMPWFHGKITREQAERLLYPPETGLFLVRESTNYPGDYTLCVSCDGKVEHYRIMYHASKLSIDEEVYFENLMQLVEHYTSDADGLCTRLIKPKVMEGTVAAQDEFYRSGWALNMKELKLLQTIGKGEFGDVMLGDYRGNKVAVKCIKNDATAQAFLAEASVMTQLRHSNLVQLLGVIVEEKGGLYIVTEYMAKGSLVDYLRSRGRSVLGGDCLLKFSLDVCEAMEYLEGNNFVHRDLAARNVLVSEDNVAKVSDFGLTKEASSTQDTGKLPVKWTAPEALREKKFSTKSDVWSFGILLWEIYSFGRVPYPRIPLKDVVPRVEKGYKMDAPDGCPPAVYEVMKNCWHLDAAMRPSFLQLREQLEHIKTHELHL

On to `COc1cc2ncn(-c3cc(OCc4ccccc4S(C)(=O)=O)c(C#N)s3)c2cc1OC`, for which the inhibition in assay [1] worked out at 4.26%; in assay [2], 2.02%; in assay [3] it was 8.19%; in assay [4], 3.74%; in assay [5], 11.8%; in [6], 9.37%. The inhibition came to 45.8% in assay [7]; 3.09% in assay [8]; 8.31% in assay [9]; 3.02% in assay [10]; 8.63% in [11]; 16.9% in assay [12]. In addition, the inhibition was 62.5% in assay [13]; 9.06% in [14]; 34.4% in [15]; 8.09% in assay [16]; 13.6% in assay [17]; 15.2% in [18]. The inhibition came out at 57.3% in [19] and 14% in assay [20].

On to `Nc1nccc(-c2c(-c3ccc(F)cc3)nn3cc(C(F)(F)F)ccc23)n1`, for which the inhibition in assay [1] was 1.17%; in [2], 1.51%; in assay [3], 5.28%; in assay [4], -0.27%; in [5], 3.78%; in assay [6] it was 1.74%. Besides, the inhibition is 11.4% in assay [7]; -0.3% in assay [8]; 3.8% in assay [9]; 0.44% in [10]; 2.37% in assay [11]; -0.45% in [12]. In addition, the inhibition in [13] was 1.18%; in assay [14], 0.62%; in assay [15], -0.02%; in assay [16] it was 0.75%; in assay [17], -0.28%; in assay [18], 2.89%. In addition, the values for the inhibition in assay [19] and in assay [20] were 5.34% and -9.27%, respectively.

Take `NS(=O)(=O)c1cccc(Nc2cc(-c3ccc(F)cc3)n[nH]2)c1`: the inhibition in assay [1] is 6.86%; in assay [2], 0.4%; in assay [3] it was 2.6%; in assay [4], -0.56%; in [5], 3.41%; in assay [6], 1.69%. Also, the inhibition in [7] was found to be 6.63%; in [8], 2.18%; in assay [9], 5.8%; in assay [10] it was 2.62%; in [11], 3.89%; in [12], 0.96%. Besides, the inhibition worked out at 2.35% in assay [13]; 0.44% in assay [14]; 0.73% in assay [15]; 4.22% in assay [16]; 4.16% in [17]; 8.18% in assay [18]. Further, the inhibition is 10% in assay [19] and 5.43% in assay [20].

Take `N#Cc1c(NC(=O)c2ccccc2F)sc2c1CCCC2`: the inhibition in assay [1] is -5.02%; in assay [2], -1.61%; in [3], -1.14%; in assay [4], 2.1%; in assay [5], 4%; in assay [6], 1.21%. Besides, the inhibition in [7] was 3.66%; in assay [8], -0.67%; in [9] it was -1.19%; in assay [10], -2.41%; in assay [11] it was -1.31%; in [12] it was -0.25%. In addition, the inhibition in assay [13] was -0.34%; in assay [14], -2.61%; in assay [15], -2.44%; in [16], -3.2%; in assay [17], -1.65%; in assay [18] it was -3.04%. For the same compound, the figures for the inhibition in [19] and in assay [20] were -0.99% and -7.95%, respectively.

For `CN(C)C(=O)O[C@@H]1CN[C@@H](C#Cc2cc3ncnc(Nc4ccc(OCc5cccc(F)c5)c(Cl)c4)c3s2)C1`, the inhibition in assay [1] was -1.42%; in assay [2], 1.79%; in assay [3] it was 3.36%; in assay [14], -0.17%; in assay [15], 1.05%; in assay [16] it was 5.64%. The inhibition was 1.99% in assay [17], 1.85% in [18], -8.34% in assay [19] and 0.71% in assay [20].

Take `ON=C1CCc2cc(-c3nc(C4CCNCC4)[nH]c3-c3ccncc3)ccc21`: the inhibition was -6.96% in assay [1]; -0.82% in assay [2]; -2.38% in assay [3]; 0.23% in assay [4]; 2.59% in [5]; -0.65% in assay [6]. Further, the inhibition in assay [7] was -1.1%; in assay [8] it was 0.26%; in assay [9], -2.11%; in assay [10], -0.91%; in assay [11] it was -1.84%; in [12] it was -1.88%. For the same compound, the inhibition in assay [13] is 0.18%; in assay [14] it was 1.25%; in [15], 0.6%; in assay [16], 0.3%; in [17], -2.2%; in [18], -1.9%. The inhibition is -7.94% in assay [19] and -5.22% in assay [20].

With `Cc1ccc2c(-c3ccnc(Nc4ccc5c(c4)OCCO5)n3)c(-c3ccc(C(F)(F)F)cc3)nn2n1`, the inhibition is 0.48% in assay [1]; -0.19% in [2]; 6.25% in [3]; -0.94% in assay [4]; 3.45% in assay [5]; 0.63% in [6]. Besides, the inhibition was 5.71% in assay [7]; -1.17% in [8]; 5.26% in [9]; -0.63% in [10]; 1.14% in assay [11]; 2.01% in assay [12]. Moreover, the inhibition in assay [13] came out at 2.06%; in assay [14], 2.03%; in assay [15] it was 0.72%; in assay [16], 1.81%; in [17], 0%; in assay [18], 1.21%. The results for the inhibition in assay [19] and in [20] were 3.57% and -7.93%, respectively.

Take `Cc1ccc(Nc2ccnc(Nc3cccc(C(N)=O)c3)n2)cc1O`: the inhibition in assay [1] is 35.4%; in assay [2], 5.32%; in assay [3], 30%; in assay [4], -1.74%; in [5], 11.7%; in assay [6], 5.83%. In addition, the inhibition came out at 32% in [7]; 4.18% in [8]; 13% in [9]; 3.21% in [10]; 14.9% in assay [11]; 2.53% in [12]. The inhibition was 5.38% in [13]; 1.66% in assay [14]; 23.3% in assay [15]; 14.3% in assay [16]; 33.9% in assay [17]; 17.1% in [18]. Also, the inhibition in assay [19] amounted to 62.9%; in [20], 8.62%.

The term inhibition denotes the change of the read-out against control, counted positive when it falls.
